# Results published in PubChem BioAssay.
# Biological target: Dickkopf-related protein 1 (Homo sapiens) (UniProt O94907)
# Test: small molecules binding DKK1 protein – biochemical, small-molecule microarray, 635 nm fluorescence scan, primary screen (AID 1106);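 further: score merges emission near 667 nm with signal to noise over three replicate slides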
# Conditions: higher = more signal
# Dickkopf-related protein 1 (Homo sapiens), sequence (O94907 whole entry, looked up): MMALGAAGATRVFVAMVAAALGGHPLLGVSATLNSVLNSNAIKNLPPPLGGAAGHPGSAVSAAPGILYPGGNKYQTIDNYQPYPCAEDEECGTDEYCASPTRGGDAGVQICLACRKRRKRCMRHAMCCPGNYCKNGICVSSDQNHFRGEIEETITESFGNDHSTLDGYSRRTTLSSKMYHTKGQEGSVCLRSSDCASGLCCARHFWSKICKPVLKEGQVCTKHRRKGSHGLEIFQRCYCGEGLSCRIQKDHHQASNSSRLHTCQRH
row,Structure (SMILES),composite z-score
1,COC(=O)[C@H](C)NC(=O)CCC1CC(OC(=O)NCCc2ccc(F)cc2)CC2(CCCC(COC(=O)NCC3CCCCC3)O2)O1 (stereo partly specified),0.678
2,COc1ccc2c(c1)O[C@@H](c1cccc(C(F)(F)F)c1)[C@H](O)C2=O,0.356
3,CCOC(=O)[C@H](Cc1ccccc1)NC(=O)CCC1CC(OC(=O)NCc2ccc3c(c2)OCO3)CC2(CCCC(COC(=O)NCCOc3ccccc3)O2)O1 (stereo partly specified),1.16
4,CC(=O)OC[C@H]1O[C@@H](ON=C(C)C)[C@H](OC(C)=O)[C@@H](OC(C)=O)[C@@H]1OC(C)=O,-1.38
5,CCOC(=O)[C@H](Cc1ccccc1)NC(=O)CCC1CC(OC(=O)NCc2ccc3c(c2)OCO3)CC2(CCCC(COC(=O)NCCc3ccc(Cl)cc3)O2)O1 (stereo partly specified),0.531
6,O=C1C=C[C@@H](O)[C@@H]2[C@@H]3C(=O)N(Cc4ccccc4)C(=O)[C@@H]3CC[C@@H]12,0.232
7,COC(=O)C1=C(C)N(Cc2ccccc2)C2=C3C(=O)OCC[C@@H]3[C@@](O)(C(=O)OC)C(=O)N2[C@@H]1c1ccccc1,0.563
8,CCCNC(=O)OC[C@H]1O[C@H](CCON=C[C@@H](NS(=O)(=O)c2ccc(C)cc2)[C@H](C)C=CCC(=O)OC)C=C[C@@H]1Oc1ccc(OC)cc1,-0.0968
9,CC=CC1=C(CO)[C@H](O)[C@H]2O[C@H]2[C@@H]1O,0.943
10,COc1ccc(O[C@H]2C=C[C@@H](C#Cc3ccccc3)O[C@@H]2CO)cc1,0.377
11,COC(=O)[C@@H]1CC[C@H](C)[C@@H](c2ccc(C)cc2)N1C(=O)c1ccc(C=NOC[C@H]2O[C@H](c3ccccc3)C=C[C@@H]2Oc2ccc(OC)cc2)cc1,0.15
12,CON=C1c2cc(OC)ccc2O[C@H](c2cccc(OC)c2)[C@H]1O,0.636
13,C[C@@H]1CC[C@H]2C(=O)OC(Cc3ccccc3)CN2[C@H]1c1ccc(Br)cc1 (stereo partly specified),-0.0094
14,C=CCOCC1CN2[C@@H](CC[C@@H](C)[C@@H]2c2ccc(Br)cc2)C(=O)O1 (stereo partly specified),0.0635
15,COc1ccc(COC(=O)NN=C2C[C@@H](O)[C@@H](O)[C@@H]3[C@@H]4C(=O)N(Cc5ccccc5)C(=O)[C@@H]4CC[C@@H]23)cc1,0.227
16,COC(=O)[C@H](C)NC(=O)CCC1CC(OC(=O)NCCc2ccc(F)cc2)CC2(CCCC(COC(=O)NCCOc3ccccc3)O2)O1 (stereo partly specified),0.652
17,COC(=O)[C@H](C)NC(=O)CCC1CC(OC(=O)NCCc2ccc(F)cc2)CC2(CCCC(COC(=O)NCCc3ccccc3OC)O2)O1 (stereo partly specified),1.26
18,CCOC(=O)[C@H](CC(C)C)NC(=O)CCC1CC(OC(=O)NCc2ccc3c(c2)OCO3)CC2(CCCC(COC(=O)NCCC(C)C)O2)O1 (stereo partly specified),0.0586

row,Structure (SMILES),composite z-score
1,C=C(C)C(=O)OC[C@H]1CN2[C@@H](CC[C@@H](C)[C@@H]2c2ccc(Br)cc2)C(=O)O1,0.302
2,CO[C@@H]1COC(=O)[C@H](COCc2ccccc2)NC(=O)CC=C[C@@H](C)[C@H](OC)COC(=O)[C@@H](C)NC(=O)CC=C[C@H]1C,1.16
3,O=C1C[C@H](c2ccccc2)[C@H](c2ccc(Br)cc2)O1,0.278
4,CC(CCN1CCCc2nc(C)c(C)cc21)=NO[C@H](C)c1cn([C@H](CO)Cc2ccccc2)nn1,0.935
5,COC(=O)[C@@H]1CC[C@H](C)[C@@H](c2ccc(Br)cc2)N1C(=O)C(F)(F)F,-0.144
6,CC(CCN1CCCc2nc(C)c(C)cc21)=NOC[C@@H](O)COCc1ccco1,2.25
7,C#CCCCON=C1C[C@@H](O)[C@@H](O)[C@@H]2[C@@H]3C(=O)N([C@@H](C)c4ccccc4)C(=O)[C@@H]3CC[C@@H]12,-0.67
8,O=C1C2=CC[C@H]3C(=O)N(Cc4ccccc4)C(=O)[C@H]3[C@H]2[C@H](O)[C@@H]2O[C@H]12,0.245
9,CC(CCC(=O)OC[C@H]1O[C@H](C#Cc2ccccc2)C=C[C@@H]1Oc1ccc(C)cc1)=NOC(C)CN1CCCCc2nc(C)c(C)cc21 (stereo partly specified),0.191
10,CCOC(=O)NN=C1C[C@@H](O)[C@@H](O)[C@@H]2[C@@H]3C(=O)N(CC)C(=O)[C@@H]3CC[C@H]12,0.191
11,CON=C(C)CCN1CCCCc2nc(C)c(C)cc21,0.881
12,CO[C@@H](C1CCCCC1)[C@@H](C)[C@H](OCc1cccc(Br)c1)[C@@H](C)CO,0.385
13,O=C1CCCC=C1C(O)COCc1ccccc1 (stereo unspecified),-0.126
14,C=CC[C@@H]1C=C[C@H](ON=CC[C@@H]2C=C[C@H](OC(C)=O)[C@@H](COC(C)=O)O2)[C@@H](CO)O1,0.764
15,C[C@]12CCC3c4ccc(OCC5CO5)cc4CCC3C1CC[C@@H]2O (stereo partly specified),0.0294
16,COC(=O)[C@@H]1CC[C@H](C)[C@@H](c2ccc(Br)cc2)N1C[C@@H](O)CN=[N+]=[N-],0.356
17,O=C1CCCC=C1C(O)C1CCCCC1 (stereo unspecified),0.165
18,CCOC(=O)[C@H](CC(C)C)NC(=O)CCC1CC(OC(=O)NCc2ccc3c(c2)OCO3)CC2(CCCC(COC(=O)NCCc3ccccc3OC)O2)O1 (stereo partly specified),0.434
